log2 fold change data for 39 targets are collected here from the supplement of paper PMC10849652.

Of roughly 8,800 targets only a part is listed; those with a hit were picked by preference. About 0.5% of all pairs of compound and target were hits. Unmarked numbers belong to inactive results.

UniProt Q9UGJ1, sequence (Q9UGJ1 whole entry, looked up): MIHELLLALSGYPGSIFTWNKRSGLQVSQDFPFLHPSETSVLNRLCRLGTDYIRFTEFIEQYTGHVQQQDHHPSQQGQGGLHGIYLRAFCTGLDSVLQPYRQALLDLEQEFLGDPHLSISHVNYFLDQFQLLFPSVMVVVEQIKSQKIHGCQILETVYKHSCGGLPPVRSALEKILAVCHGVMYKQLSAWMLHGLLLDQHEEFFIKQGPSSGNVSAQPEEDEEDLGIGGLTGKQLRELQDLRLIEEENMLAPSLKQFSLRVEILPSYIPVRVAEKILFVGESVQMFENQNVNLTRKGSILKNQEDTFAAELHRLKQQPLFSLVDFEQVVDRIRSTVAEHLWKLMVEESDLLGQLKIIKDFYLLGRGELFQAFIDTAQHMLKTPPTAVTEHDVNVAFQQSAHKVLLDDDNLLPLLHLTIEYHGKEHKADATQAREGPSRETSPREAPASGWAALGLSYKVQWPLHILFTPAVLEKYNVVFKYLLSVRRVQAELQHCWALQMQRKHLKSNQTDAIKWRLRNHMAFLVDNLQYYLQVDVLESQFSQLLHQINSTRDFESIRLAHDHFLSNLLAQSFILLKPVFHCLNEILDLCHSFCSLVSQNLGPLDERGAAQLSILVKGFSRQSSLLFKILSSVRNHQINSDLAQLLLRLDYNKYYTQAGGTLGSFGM
UniProt Q5TEJ8, sequence (Q5TEJ8 whole entry, looked up): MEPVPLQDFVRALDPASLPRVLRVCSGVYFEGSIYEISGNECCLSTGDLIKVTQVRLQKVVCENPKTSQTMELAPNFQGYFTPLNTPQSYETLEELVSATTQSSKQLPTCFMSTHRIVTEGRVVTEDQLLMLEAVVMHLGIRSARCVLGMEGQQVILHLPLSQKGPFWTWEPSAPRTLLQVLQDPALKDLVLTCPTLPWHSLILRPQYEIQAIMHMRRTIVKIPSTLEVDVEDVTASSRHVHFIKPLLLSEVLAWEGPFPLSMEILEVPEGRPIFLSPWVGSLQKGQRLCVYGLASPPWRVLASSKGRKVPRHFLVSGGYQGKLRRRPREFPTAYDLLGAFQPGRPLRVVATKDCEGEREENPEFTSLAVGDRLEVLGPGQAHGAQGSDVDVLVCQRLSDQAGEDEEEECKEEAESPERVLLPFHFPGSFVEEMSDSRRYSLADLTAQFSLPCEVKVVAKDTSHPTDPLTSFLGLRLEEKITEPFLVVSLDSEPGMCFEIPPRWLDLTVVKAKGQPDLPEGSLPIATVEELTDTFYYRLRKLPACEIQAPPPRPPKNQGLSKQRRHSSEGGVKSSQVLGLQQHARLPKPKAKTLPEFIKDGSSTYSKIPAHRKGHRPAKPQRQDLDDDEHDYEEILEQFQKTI
UniProt Q9UHD2, sequence (Q9UHD2 whole entry, looked up): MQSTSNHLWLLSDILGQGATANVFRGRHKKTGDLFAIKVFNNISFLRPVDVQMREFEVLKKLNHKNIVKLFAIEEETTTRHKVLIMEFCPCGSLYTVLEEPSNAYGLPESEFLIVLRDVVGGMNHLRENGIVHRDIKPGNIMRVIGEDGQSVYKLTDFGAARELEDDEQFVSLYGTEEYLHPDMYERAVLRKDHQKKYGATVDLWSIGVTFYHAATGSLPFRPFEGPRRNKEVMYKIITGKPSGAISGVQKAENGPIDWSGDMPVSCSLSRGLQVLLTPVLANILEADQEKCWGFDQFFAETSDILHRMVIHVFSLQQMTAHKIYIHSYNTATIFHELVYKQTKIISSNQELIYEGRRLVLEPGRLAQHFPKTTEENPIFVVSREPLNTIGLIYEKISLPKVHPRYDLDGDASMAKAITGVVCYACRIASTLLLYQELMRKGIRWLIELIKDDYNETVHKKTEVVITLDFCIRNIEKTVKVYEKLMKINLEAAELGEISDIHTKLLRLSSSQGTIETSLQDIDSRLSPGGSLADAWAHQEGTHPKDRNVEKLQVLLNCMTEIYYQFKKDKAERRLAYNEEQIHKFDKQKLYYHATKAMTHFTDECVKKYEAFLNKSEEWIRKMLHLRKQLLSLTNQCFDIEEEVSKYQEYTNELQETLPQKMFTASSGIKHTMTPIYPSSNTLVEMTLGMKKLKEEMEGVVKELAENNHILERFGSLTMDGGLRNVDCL
UniProt Q12933, sequence (Q12933 whole entry, looked up): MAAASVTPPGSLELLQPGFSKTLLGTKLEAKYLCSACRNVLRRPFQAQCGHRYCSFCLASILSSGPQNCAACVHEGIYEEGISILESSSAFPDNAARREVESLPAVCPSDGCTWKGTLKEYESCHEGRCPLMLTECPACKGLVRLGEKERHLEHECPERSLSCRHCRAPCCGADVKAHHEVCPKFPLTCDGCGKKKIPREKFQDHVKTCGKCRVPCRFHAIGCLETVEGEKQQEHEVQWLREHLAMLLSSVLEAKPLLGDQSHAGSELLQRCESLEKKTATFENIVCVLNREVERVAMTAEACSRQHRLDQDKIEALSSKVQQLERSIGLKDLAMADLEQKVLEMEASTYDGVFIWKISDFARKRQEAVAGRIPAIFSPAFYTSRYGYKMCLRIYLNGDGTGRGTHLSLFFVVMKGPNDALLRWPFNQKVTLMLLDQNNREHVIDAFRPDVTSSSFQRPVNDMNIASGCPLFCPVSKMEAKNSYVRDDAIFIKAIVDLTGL
UniProt P09493, sequence (P09493 whole entry, looked up): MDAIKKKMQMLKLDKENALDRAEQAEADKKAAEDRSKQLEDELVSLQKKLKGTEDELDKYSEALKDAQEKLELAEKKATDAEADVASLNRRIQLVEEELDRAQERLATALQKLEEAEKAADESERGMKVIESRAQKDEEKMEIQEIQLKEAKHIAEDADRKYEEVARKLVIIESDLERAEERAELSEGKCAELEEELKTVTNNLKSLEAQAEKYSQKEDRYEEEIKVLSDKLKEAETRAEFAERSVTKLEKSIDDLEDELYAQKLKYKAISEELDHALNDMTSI
UniProt O43615, sequence (O43615 whole entry, looked up): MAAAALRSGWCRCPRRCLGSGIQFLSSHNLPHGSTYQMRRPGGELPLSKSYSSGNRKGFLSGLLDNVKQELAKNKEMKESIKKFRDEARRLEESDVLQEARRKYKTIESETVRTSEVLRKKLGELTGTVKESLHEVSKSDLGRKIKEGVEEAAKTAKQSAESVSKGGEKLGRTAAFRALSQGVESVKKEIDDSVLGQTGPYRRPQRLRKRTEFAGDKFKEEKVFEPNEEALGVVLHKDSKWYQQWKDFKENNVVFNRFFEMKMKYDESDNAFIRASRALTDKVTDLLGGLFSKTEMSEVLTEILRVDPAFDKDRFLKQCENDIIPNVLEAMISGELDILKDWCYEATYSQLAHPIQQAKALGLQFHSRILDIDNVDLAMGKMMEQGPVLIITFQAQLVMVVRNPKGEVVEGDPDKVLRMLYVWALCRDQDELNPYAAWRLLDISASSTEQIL
UniProt Q15645, sequence (Q15645 whole entry, looked up): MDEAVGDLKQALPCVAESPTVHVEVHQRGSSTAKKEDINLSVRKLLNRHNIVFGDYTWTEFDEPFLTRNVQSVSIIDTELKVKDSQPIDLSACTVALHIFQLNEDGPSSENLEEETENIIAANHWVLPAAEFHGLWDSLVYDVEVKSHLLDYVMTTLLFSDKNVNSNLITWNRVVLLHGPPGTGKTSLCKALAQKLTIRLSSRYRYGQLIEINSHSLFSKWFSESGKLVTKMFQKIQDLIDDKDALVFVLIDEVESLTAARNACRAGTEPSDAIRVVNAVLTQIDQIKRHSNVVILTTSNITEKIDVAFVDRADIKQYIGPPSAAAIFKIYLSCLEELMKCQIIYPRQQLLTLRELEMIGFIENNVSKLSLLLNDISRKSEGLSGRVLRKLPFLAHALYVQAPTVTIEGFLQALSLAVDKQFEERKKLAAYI
UniProt Q9Y5L0, sequence (Q9Y5L0 whole entry, looked up): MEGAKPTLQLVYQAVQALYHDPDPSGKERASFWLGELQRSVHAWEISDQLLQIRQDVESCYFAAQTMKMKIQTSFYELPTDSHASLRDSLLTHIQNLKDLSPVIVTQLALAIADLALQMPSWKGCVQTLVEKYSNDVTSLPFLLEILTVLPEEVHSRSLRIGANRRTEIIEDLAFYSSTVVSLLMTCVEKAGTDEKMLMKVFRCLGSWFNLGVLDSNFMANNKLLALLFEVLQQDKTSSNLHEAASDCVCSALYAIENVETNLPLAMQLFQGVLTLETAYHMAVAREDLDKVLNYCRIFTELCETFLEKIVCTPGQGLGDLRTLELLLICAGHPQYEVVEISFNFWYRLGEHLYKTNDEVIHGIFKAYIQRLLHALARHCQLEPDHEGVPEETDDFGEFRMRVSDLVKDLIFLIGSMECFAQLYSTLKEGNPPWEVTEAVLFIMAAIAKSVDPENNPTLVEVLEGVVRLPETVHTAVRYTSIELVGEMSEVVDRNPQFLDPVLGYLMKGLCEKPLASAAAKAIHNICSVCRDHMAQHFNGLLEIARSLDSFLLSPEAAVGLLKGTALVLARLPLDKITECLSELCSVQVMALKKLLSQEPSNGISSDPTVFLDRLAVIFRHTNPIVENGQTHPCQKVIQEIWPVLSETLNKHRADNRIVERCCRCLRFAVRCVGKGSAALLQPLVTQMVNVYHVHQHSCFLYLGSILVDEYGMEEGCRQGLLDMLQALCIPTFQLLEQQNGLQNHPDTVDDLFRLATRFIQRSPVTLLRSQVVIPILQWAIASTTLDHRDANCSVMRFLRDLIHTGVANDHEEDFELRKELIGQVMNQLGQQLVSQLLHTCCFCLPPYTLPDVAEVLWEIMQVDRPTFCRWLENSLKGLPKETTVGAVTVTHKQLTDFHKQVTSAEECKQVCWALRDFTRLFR
UniProt P04183, sequence (P04183 whole entry, looked up): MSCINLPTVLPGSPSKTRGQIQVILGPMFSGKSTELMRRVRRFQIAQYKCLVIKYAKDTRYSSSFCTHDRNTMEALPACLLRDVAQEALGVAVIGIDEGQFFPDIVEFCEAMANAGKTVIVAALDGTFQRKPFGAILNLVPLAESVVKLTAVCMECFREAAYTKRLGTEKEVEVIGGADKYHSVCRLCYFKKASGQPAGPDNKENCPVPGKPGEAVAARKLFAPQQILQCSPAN

Compound in the first assay: Cc1sc2c(c1C)C(c1ccc(Cl)cc1)=N[C@@H](CC(=O)OC(C)(C)C)c1nnc(C)n1-2
Briefly: log2 fold change, soluble protein after heating vs DMSO (PISA); higher = thermal stabilisation; K562 lysate, 10 uM; active = over 0.2 and 3.5 SD of the protein, either way, in both replicates (recomputed). The procedure, abridged:
(§1)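 Log-two fold change in thermal stability relative to solvent controls is reported from duplicates. For each sample, crude K562 extract from dounce-homogenised pellets in PBS pH 7.4 with 1 mM MgCl2, at 1 mg/mL protein, was treated with 10 μM compound for 30 min. Aliquots heated for 3 min across 48°C-58°C were pooled, brought to 0.5% NP-40 at 4°C and cleared at 21,000xg for 90 min. The supernatant was quantified by TMTpro 16plex LC-MS/MS with channel sums equalised.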
In the case of THEMIS2 (UniProt Q5TEJ8), the log2 fold change was 0.052.
For UBAP2 (UniProt Q5T6F2), the log2 fold change was -0.022.
As to TOPBP1 (UniProt Q92547), the log2 fold change was -0.016.
For TTF2 (UniProt Q9UNY4), the log2 fold change was 0.127.
In the case of TRIP13 (UniProt Q15645), the log2 fold change is 0.01.
Regarding TRMT12 (UniProt Q53H54), the log2 fold change was -0.061.
As for TBK1 (UniProt Q9UHD2), the log2 fold change was -0.003.
The same measure, in the same setting: then UGDH (UniProt O60701), with -0.056; and TUBGCP5 (UniProt Q96RT8), with -0.093; and TRIM65 (UniProt Q6PJ69), with 0.012.
Consider TTI2 (UniProt Q6NXR4), for which the log2 fold change is -0.035.
As for TEX30 (UniProt Q5JUR7), the log2 fold change is -0.1.
On to TTC38 (UniProt Q5R3I4), for which the log2 fold change was 0.003.
With TFCP2 (UniProt Q12800), the log2 fold change is -0.013.
TYW3 (UniProt Q6IPR3): the log2 fold change was -0.029.
On to TK1 (UniProt P04183), for which the log2 fold change was -0.045.
With UBL4A (UniProt P11441), the log2 fold change is 0.142.
Still for that read-out and setting: as for TTC27 (UniProt Q6P3X3), the figure is -0.019; as for TELO2 (UniProt Q9Y4R8), 0.056; as for TXNIP (UniProt Q9H3M7), 0.016.
The same measure, in the same setting: then TRAPPC10 (UniProt P48553), with -0.004; and TPD52L2 isoform 7 (UniProt O43399), with 0.024.
UBE4A isoform 2 (UniProt Q14139): the log2 fold change is 0.043.
As to TIMM44 (UniProt O43615), the log2 fold change is -0.035.
With TOR3A (UniProt Q9H497), the log2 fold change is 0.018.
For the target TSFM (UniProt P43897), the log2 fold change is 0.066.
Still for that read-out and setting: then TRAF2 isoform 2 (UniProt Q12933), with -0.002; and UBAP2L isoform 5 (UniProt Q14157), with 0.029.
For TNPO3 (UniProt Q9Y5L0), the log2 fold change was 0.009.
Take TUBGCP4 (UniProt Q9UGJ1): the log2 fold change is -0.027.
Turning to TRMT10A (UniProt Q8TBZ6), the log2 fold change was 0.016.
As for TUT4 (UniProt Q5TAX3), the log2 fold change is 0.009.
In the case of TGOLN2 isoform 7 (UniProt O43493), the log2 fold change is -0.017.
On to TPM1 isoform 4 (UniProt P09493), for which the log2 fold change was 0.003.
Consider TUBA1B (UniProt P68363), for which the log2 fold change is 0.015.

Compound in a further assay: c1ccc([C@@H]2C[C@H]2NC2CCNCC2)cc1
Described as above. The procedure, abridged:
as §1
As for THEMIS2 (UniProt Q5TEJ8), the log2 fold change was -0.054.
Take UBAP2 (UniProt Q5T6F2): the log2 fold change was -0.119.
For TOPBP1 (UniProt Q92547), the log2 fold change was 0.099.
With TTF2 (UniProt Q9UNY4), the log2 fold change was 0.003.
Take TMEM161B (UniProt Q8NDZ6): the log2 fold change is -0.025.
On to TRIP13 (UniProt Q15645), for which the log2 fold change is 0.049.
As to TRMT12 (UniProt Q53H54), the log2 fold change was 0.076.
With TUBB6 (UniProt K7ES63), the log2 fold change is -0.085.
For TBK1 (UniProt Q9UHD2), the log2 fold change was -0.023.
With UGDH (UniProt O60701), the log2 fold change was 0.026.
As to TUBGCP5 (UniProt Q96RT8), the log2 fold change was 0.071.
As to TRIM65 (UniProt Q6PJ69), the log2 fold change is 0.039.
Consider TUBB4A (UniProt M0QYM7), for which the log2 fold change is -0.074.
As for TTI2 (UniProt Q6NXR4), the log2 fold change was 0.024.
On to TEX30 (UniProt Q5JUR7), for which the log2 fold change was -0.038.
Turning to TTC38 (UniProt Q5R3I4), the log2 fold change is 0.126.
Take TFCP2 (UniProt Q12800): the log2 fold change is -0.103.
In the case of TYW3 (UniProt Q6IPR3), the log2 fold change is -0.067.
With TK1 (UniProt P04183), the log2 fold change is -0.116.
The same measure, in the same setting: then UBL4A (UniProt P11441), with 0.073; and TTC27 (UniProt Q6P3X3), with 0.032.
As for TELO2 (UniProt Q9Y4R8), the log2 fold change was 0.025.
Regarding TXNIP (UniProt Q9H3M7), the log2 fold change was 0.087.
For the target TRAPPC10 (UniProt P48553), the log2 fold change was -0.012.
Take TPD52L2 isoform 7 (UniProt O43399): the log2 fold change is -0.058.
In the case of TFPI (UniProt P10646), the log2 fold change is 0.269.
Same read-out and setting: as for UBE4A isoform 2 (UniProt Q14139), the figure is 0.051; as for TIMM44 (UniProt O43615), -0.003; as for TOR3A (UniProt Q9H497), -0.008.
Same read-out and setting: as for TSFM (UniProt P43897), the figure is -0.092; as for TRAF2 isoform 2 (UniProt Q12933), -0.015; as for UBAP2L isoform 5 (UniProt Q14157), -0.004.
In the case of TNPO3 (UniProt Q9Y5L0), the log2 fold change was -0.029.
In the case of TUBGCP4 (UniProt Q9UGJ1), the log2 fold change was -0.007.
TRMT10A (UniProt Q8TBZ6): the log2 fold change was -0.029.
Take TUT4 (UniProt Q5TAX3): the log2 fold change was -0.021.
TGOLN2 isoform 7 (UniProt O43493): the log2 fold change is -0.069.
Regarding TPM1 isoform 4 (UniProt P09493), the log2 fold change was 0.056.
The same measure, in the same setting: as for TUBA1B (UniProt P68363), the figure is -0.03.
